Measurements as given in PubChem BioAssay (NCATS).
Records with an inconclusive call do not appear. Calls of active or inactive are those of the source. Calls come from the whole dose curve; as a rule, active = well fitted curve in the direction sought with a large enough effect; inconclusive = small, poorly fitted or top-dose-only effect, or another doubt; inactive = no such curve, though single readings can be large; an effect the other way counts as inactive or inconclusive.

What was measured:
[1] = Cellular Toxicity (caspase-3) Hek293 (AID 664);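 note: cells exposed to compound for 16 h at 37 °C before readout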
Summary of the method: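 HEK293 cells in complete medium treated 16 h at 37 °C, then Caspase-Glo 3/7 luminescence read after 20 min at room temperature. Normalized to DMSO and 100 uM tamoxifen; AC50 from Hill fit of concentration-response.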

[2] = Cellular Toxicity (caspase-3) N2a (AID 665);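 note: compound exposure lasted 16 h at 37 °C before readout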
Summary of the method: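 Mouse N2a neuroblastoma cells, 1500 per well, treated 16 h at 37 °C in complete medium; caspase-3/7 activity by Caspase-Glo luminescence after 1 h. Normalized to DMSO and 10 uM staurosporine; AC50 from Hill fits.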

[3] = Cellular Toxicity (caspase-3) NIH 3T3 (AID 666)
Summary of the method: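 Mouse NIH 3T3 fibroblasts (1000/well) treated 16 h at 37 C; caspase-3/7 activity measured by Caspase-Glo 3/7 luminescence after 20 min. Normalized to DMSO and 100 uM tamoxifen; AC50 from Hill fits.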

[4] = Cellular Toxicity (caspase-3) Renal Proximal Tubule (AID 667);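 note: cells exposed to compound for 16 hours at 37 °C before detection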
Summary of the method: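 Caspase-Glo 3/7 read-out, rat primary kidney proximal tubule cells. Compound exposure 16 h, 37 °C; detection after 1 h at RT. Activity scaled to DMSO and 10 uM staurosporine.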

[5] = molecular target: Cytochrome P450 3A4 (Homo sapiens) (UniProt P08684); assay: qHTS Assay for Inhibitors and Substrates of Cytochrome P450 3A4 (AID 884); note: series mostly up to about 57 µM; nearly all actives have a fitted effect of over 50% in size
Chain of Cytochrome P450 3A4 (Homo sapiens) (P08684 whole entry, looked up): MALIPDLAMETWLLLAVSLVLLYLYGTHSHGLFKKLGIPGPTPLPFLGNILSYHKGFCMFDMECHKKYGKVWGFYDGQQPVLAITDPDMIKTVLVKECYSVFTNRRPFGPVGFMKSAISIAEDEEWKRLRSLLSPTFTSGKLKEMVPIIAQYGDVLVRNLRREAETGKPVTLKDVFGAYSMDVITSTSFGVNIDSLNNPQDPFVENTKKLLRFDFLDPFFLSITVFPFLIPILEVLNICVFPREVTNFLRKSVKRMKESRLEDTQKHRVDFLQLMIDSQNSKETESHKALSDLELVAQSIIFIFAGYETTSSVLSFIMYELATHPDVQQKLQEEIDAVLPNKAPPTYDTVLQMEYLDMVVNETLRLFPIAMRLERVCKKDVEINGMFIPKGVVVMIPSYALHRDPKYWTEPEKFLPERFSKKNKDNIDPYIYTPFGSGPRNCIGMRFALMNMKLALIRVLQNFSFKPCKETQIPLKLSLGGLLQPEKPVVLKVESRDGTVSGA
Summary of the method: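 20 nM human CYP3A4 with 25 uM Luciferin-PPXE (at KM) in 200 mM KPO4, preincubated 10 min with compound; NADPH regeneration started a 60 min RT reaction. Luciferin detected by luminescence, normalized to 57 uM ketoconazole as full inhibition.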

[6] = MultiTox-Fluor Cytotoxicity Assay - LYMP1-001 - Dead Cells (AID 946)
Summary of the method: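 Cytotoxicity as increased dead-cell protease fluorescence (bis-AAF-R110, 485/520 nm), read 60 min after MultiTox-Fluor reagent. Human lymphoblastoid line exposed 16 h; Hill-fitted AC50, with DMSO as 0% and 15 uM tetraoctylammonium bromide as 100%.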

[7] = MultiTox-Fluor Cytotoxicity Assay - LYMP1-001 - Live Cells (AID 947)
[8] = Cell Viability - LYMP1-002 - Assay at 16 hr (AID 948)
Summary of the method: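 In this qHTS, lymphoblastoid LYMP1-002 cells (human) receive compounds for 16 hr at 37 C. Viability is taken from CellTiter-Glo ATP luminescence, and AC50 derives from standard Hill fits.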

[9] = MultiTox-Fluor Cytotoxicity Assay - LYMP1-002 - Live Cells (AID 955);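 note: cells exposed to compound for 16 hours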
Summary of the method: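 Human lymphoblastoid LYMP1-002 cells, 2500/well, treated 16 h at 37 C in complete medium. Live-cell protease activity via GF-AFC fluorescence (Ex/Em 405/510) after 60 min reagent incubation; AC50 from Hill fits.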

[10] = MultiTox-Fluor Cytotoxicity Assay - LYMP1-002 - Dead Cells (AID 960); note: nearly all actives have a fitted effect of over 60% in size
Summary of the method: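 Human lymphoblastoid LYMP1-002 cells, 2500/well, treated 16 h at 37 C; dead-cell protease cleavage of bis-AAF-R110 read by fluorescence (485/520); normalized to DMSO and 15 uM tetraoctylammonium bromide; AC50 from Hill fit.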

[11] = MultiTox-Fluor Cytotoxicity Assay - LYMP1-003 - Dead Cells (AID 961); note: nearly all actives have a fitted effect of over 70% in size
Summary of the method: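 Dead-cell protease release, detected as bis-AAF-R110 fluorescence at 485/520 nm, was measured in LYMP1-003 cells after 16 h compound treatment at 37 C. AC50 values came from Hill-modeled qHTS curves normalized to DMSO (0%) and 15 uM tetraoctylammonium bromide (100%).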

[12] = MultiTox-Fluor Cytotoxicity Assay - LYMP1-003 - Live Cells (AID 962);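 note: cells exposed to compound for 16 hours at 37 °C; cytotoxic hits lower the live-cell protease signal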
Summary of the method: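 LYMP1-003 lymphoblastoid cells, 2500/well in complete medium, treated 16 h at 37 C; live-cell protease cleavage of GF-AFC read by fluorescence (Ex/Em 405/510) after 60 min reagent; AC50 from Hill fits of concentration-response.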

[13] = Cell Viability - LYMP1-003 - Assay at 24 hr (AID 963)
Summary of the method: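 Human lymphoblastoid LYMP1-003 cells, 2500/well, treated 24 h at 37 C in complete medium. Viability read as intracellular ATP by CellTiter-Glo luminescence after 30 min at room temperature; AC50 from Hill-equation fits of qHTS concentration-response.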

[14] = Cell Viability - LYMP1-003 - Assay at 40 hr (AID 964); note: series mostly up to about 92 µM; nearly all actives have a fitted effect of over 60% in size
Summary of the method: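 LYMP1-003 human lymphoblastoid cells, 2500/well, preincubated 5 h at 37 C, then treated with compound for 40 h at 37 C. Intracellular ATP read by CellTiter-Glo luminescence after 30 min at room temperature; AC50 from Hill-equation fits.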

[15] = Cell Viability - LYMP2-003 (AID 965);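 note: cells exposed to compounds for 24 h before reading; nearly all actives have a fitted effect of over 50% in size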
Summary of the method: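 qHTS, human lymphoblastoid line, 2500 cells/well, complete medium. 24 h drug, 37 C. ATP-based luminescent readout; Hill-fit AC50.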

[16] = Cell Viability - LYMP2-004 (AID 966); note: nearly all actives have a fitted effect of over 65% in size
Summary of the method: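 Lymphoblastoid LYMP2-004 cells, 2500 per well, were preincubated for 5 hr and then treated with compound for 24 h at 37 C in complete medium. Viability was read as cellular ATP by CellTiter-Glo luminescence, and AC50 values were taken from Hill fits to concentration-response data.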

[17] = Cell Viability - LYMP2-009 (AID 968); note: series mostly up to about 92 µM; nearly all actives have a fitted effect of over 55% in size
[18] = Cell Viability - LYMP2-011 (AID 969); note: nearly all actives have a fitted effect of over 60% in size
Summary of the method: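 2500 cells/well in complete medium, compound-treated 24 h at 37 C. Viability read as intracellular ATP by CellTiter-Glo luminescence after 30 min at room temperature. AC50 from Hill fits of qHTS concentration-response data.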

[19] = Cell Viability - LYMP2-013 (AID 970); note: series mostly up to about 92 µM; nearly all actives have a fitted effect of over 55% in size
Summary of the method: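 Human lymphoblastoid LYMP2-013 cells, 2500/well, treated 24 h at 37 C in complete medium; viability as intracellular ATP by CellTiter-Glo luminescence after 30 min. AC50 from Hill fits of qHTS concentration-response.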

[20] = Cell Viability - LYMP2-015 (AID 971); note: nearly all actives have a fitted effect of over 55% in size
Summary of the method: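 LYMP2-015 human lymphoblastoid cells (2500/well) in complete medium, compound-treated 24 h at 37 C; viability read as cellular ATP by CellTiter-Glo luminescence after 30 min at room temperature. AC50 from Hill-equation fits of qHTS concentration-response data.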

[21] = Cell Viability - LYMP2-017 (AID 972); note: series mostly up to about 92 µM; nearly all actives have a fitted effect of over 55% in size
Summary of the method: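 LYMP2-017 human lymphoblastoid cells (2500/well) settled 5 hr at 37 C, then exposed to compound 24 hr at 37 C in complete medium. Viability taken as intracellular ATP by CellTiter-Glo luminescence after 30 min at RT; AC50 from Hill fits.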

[22] = Cell Viability - LYMP2-019 (AID 973); note: nearly all actives have a fitted effect of over 55% in size
Summary of the method: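 Human lymphoblastoid LYMP2-019 cells (2500/well) preincubated 5 h at 37 C, then treated 24 h at 37 C in complete medium. Viability by CellTiter-Glo ATP luminescence after 30 min at room temperature; AC50 from Hill fits.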

[23] = Cell Viability - LYMP2-021 (AID 974)
Summary of the method: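 Human lymphoblastoid LYMP2-021 cells, 2500/well in complete medium, treated 24 hours at 37 C. Intracellular ATP by CellTiter-Glo luminescence (30 min, RT); AC50 from Hill fits of concentration-response.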

Measured: Potency

O=S(=O)(O)c1ccccc1
inactive: all assays above
